Rab9 prom act: Rab9 promoter activation | Huh7 Rab9 promoter-luciferase reporter, luminescence, 24 h | Potency, µM (series often up to 9.22 µM), for inactives: top-dose activation, negative = inhibition, usual class: activators | 320,000 tested, 2.8% active | AID 485297; further: % of control where 0% means no effect; nearly all actives have a fitted effect of over 60% in size
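Huh7 cells stably carrying Rab9 promoter–luciferase reporter, plated 1500 cells/well, compound added after 2 h and incubated 24 h at 37 °C; luciferase luminescence then read after 10 min with detection reagent.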
SMN2 splice enh: SMN2 splice variant enhancement; HEK293 SMN2-luciferase splicing reporter, luminescence, 30-36 h; Potency, µM (series often up to 46.1 µM), for the others: at the highest dose activity change, positive = activation, usual class: activators; 210,000 tested, 2.8% active; AID 1458; further: % of control where 0% means no effect; nearly all actives have a fitted effect of over 55% in size
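HEK293 cells carry an SMN2 minigene-luciferase reporter in which exon 7 inclusion puts luciferase in frame. Cells were seeded at 2000 cells/well, attached for 10-12 hours, then exposed to compounds for 30-36 hours at 37C before ONE-Glo luminescence.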
NPC1 promoter act: activates the NPC1 promoter; 320,000 tested, 2.4% active; Huh7 NPC1 promoter luciferase reporter, 24 h; AID 485313; Potency, µM (top dose mostly 9.22 µM), for inactives: top-dose activation, actives largely listed as activators; further: % of control where 0% means no effect; nearly all actives have a fitted effect of over 60% in size
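Compounds in DMSO were transferred onto Huh7 NPC1-luciferase reporter cells pre-incubated 2 h; after 24 h at 37 °C, Amplite reagent was dispensed and luminescence recorded 10 min later.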
FLuc modulator: inhibits or activates purified firefly luciferase, miR-21 counter-screen. 360,000 tested, 6.9% active. P08659. purified FLuc, Km substrates, luminescence inhibition. Potency, µM (series often up to 57.5 µM), inactives show at the top dose activity change, negative = inhibition, most hits filed as inhibitors. AID 588342;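 further: plate controls were vehicle for no effect and reference inhibitor for full effect; nearly all actives have a fitted effect of over 55% in size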
Target sequence (P08659 whole entry, looked up): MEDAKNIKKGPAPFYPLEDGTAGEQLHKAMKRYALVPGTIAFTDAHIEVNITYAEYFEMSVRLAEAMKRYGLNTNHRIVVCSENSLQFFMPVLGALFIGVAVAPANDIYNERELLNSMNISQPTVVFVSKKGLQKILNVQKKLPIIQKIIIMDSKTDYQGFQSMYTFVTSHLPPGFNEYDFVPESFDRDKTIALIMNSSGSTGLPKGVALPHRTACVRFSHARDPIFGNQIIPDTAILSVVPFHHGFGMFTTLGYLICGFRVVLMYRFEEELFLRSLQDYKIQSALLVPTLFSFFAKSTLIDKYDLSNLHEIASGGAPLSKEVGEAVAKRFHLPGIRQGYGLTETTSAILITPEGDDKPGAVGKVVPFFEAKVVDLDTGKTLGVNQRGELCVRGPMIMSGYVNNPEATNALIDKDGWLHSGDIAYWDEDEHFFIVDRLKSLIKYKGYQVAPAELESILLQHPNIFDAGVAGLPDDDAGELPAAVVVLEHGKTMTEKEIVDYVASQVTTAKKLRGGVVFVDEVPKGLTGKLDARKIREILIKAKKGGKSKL
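Biochemical qHTS of compounds, final roughly 60 µM downward over six points, against 10 nM purified firefly luciferase using Km concentrations of substrates (10 uM D-luciferin, 10 uM ATP) in Tris acetate pH 7.5 buffer; luminescence output.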
ELG1 genotox: genotoxicity induction in ELG1-luciferase HEK293T cells | 330,000 tested, 1.3% active | AID 504466 | HEK293T ELG1-luciferase reporter, luminescence, 16 h | Potency, µM (highest dose often 46 µM), for the others: at the top dose activity change, positive = activation, usual class: activators; further: % of control where 0% means no effect; nearly all actives have a fitted effect of over 60% in size
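Genotoxicity was scored as increased ELG1-luciferase reporter signal, measured by ONE-Glo luminescence (30 min, room temperature). Compound or vehicle exposure of the HEK293T reporter cells lasted 16 hr at 37°C.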
Luc counter: Kinase-Glo luciferase inhibition (counter-screen) | Q27757 | Kinase-Glo luciferase, ATP luminescence, 8 min | Potency, µM (titrated, usually from 38.3 µM), for inactives: top-dose activity change, negative = inhibition, hits mostly inhibitors | 200,000 tested, 0.28% active | AID 1379; further: on the % scale 0 is the no-effect control and ±100 the full control effect; nearly all actives have a fitted effect of over 60% in size
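Compounds were added to a substrate mix at pH 7.2 (50 mM imidazole, 10 uM ATP, within the enzyme's linear range), followed by Kinase-Glo detection reagent; luminescence was measured after 8 minutes at ambient temperature.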
* hit, by the source's call; ? = inconclusive; / = no result shown. Shown are actives, neighbours in structure and some others; about 7.5% of the full set was active somewhere. The call rests on the fitted dose curve; in most records, active means well fitted curve in the direction sought with a large enough effect; inconclusive means small, poorly fitted or top-dose-only effect, or another doubt; inactive means no such curve, though single readings can be large; an effect the other way counts as inactive or inconclusive. Potency means the concentration at half of the fitted maximal effect.

SMILES	Rab9 prom act	SMN2 splice enh	NPC1 promoter act	FLuc modulator	ELG1 genotox	Luc counter
Cc1ccc(CNc2cc(C)nc3nc(-c4cccc(C)c4)nn23)cc1	/	/	/	12µM*	/	/
Nc1ccccc1N=Cc1ccc(-c2cccc(Cl)c2)o1	3.2µM*	/	2.8µM*	3µM*	-6%	-3%
COc1cccc(/C=C/C(=O)OCC(=O)c2c[nH]c3ccccc23)c1OC	1%	-15%	-2%	-11%	0%	2%
COC(=O)c1ccc(N2C(=O)CC(SCCN)C2=O)cc1 (stereo unspecified)	?	11µM*	?	?	12µM*	1%
Brc1ccc(/C=N/Nc2ncnc3c2cnn3Cc2ccccc2)cc1	-7%	3%	-4%	-2%	2%	2%
COC(=O)C1=COC(O[C@H]2OC(CO)[C@H](O)C(O)C2O)[C@H]2C1C(=O)C[C@@H]2C (stereo partly specified)	/	2%	/	/	/	1%
COc1ccccc1NC(=O)Nc1nnc(C(C)C)s1	?	22µM*	?	17µM*	?	0%
CCNc1nc(NCC)n2c(SCC(=O)Nc3ccc(C)cc3Br)nnc2n1	/	/	/	/	-1%	/
O=C(O)c1cccc(Cn2c(Cl)c(/C=N/NC(=O)c3ccccc3Cl)sc2=O)c1	-5%	-4%	1%	-16%	0%	1%
Cc1cc(C)nc(Nc2ccccc2Br)n1	0%	-1%	2%	-14%	5%	0%
CCC(C)c1ccc2oc(-c3ccc(NC(=O)Cn4cnc5c(=O)n(C)c(=O)n(C)c54)cc3)nc2c1 (stereo unspecified)	?	-48%	23%	12µM*	7%	2%
Fc1ccccc1OCCSc1ncnc2nc[nH]c12	?	?	26%	?	?	-2%
O=C(Nc1ccc(-c2nc3ccccc3s2)c(O)c1)C1=COCCO1	0.71µM*	2.2µM*	0.5µM*	0.48µM*	16µM*	-7%
Cc1c(CC(=O)N[C@H](C(=O)O)C(C)C)c(=O)oc2cc3c(cc12)CCC(C)(C)O3	1.8µM*	/	2.8µM*	11µM*	?	/
Fc1ccc(Nc2nc3nonc3nc2Nc2cccc(C(F)(F)F)c2)cc1	/	-65%	/	-18%	/	/
Cc1cccc(N(C)C(=O)CN(C)S(=O)(=O)c2ccc3[nH]c4c(c3c2)CCCC4)c1	/	/	/	-19%	/	/
Cc1c(C(=O)Nc2ccc3c(c2)OCO3)oc2ccccc12	2.2µM*	/	2µM*	1.9µM*	2.6µM*	/
CC(=O)Nc1ccc(-c2csc(NC(C)c3ccccc3)n2)cc1 (stereo unspecified)	-10%	22%	3%	?	-2%	-5%
Cc1ccc(NC(=O)C2OCCc3ccccc32)cc1 (stereo unspecified)	5%	/	21%	?	7%	-1%
O=C1NC(=Nc2cccc(O)c2)S/C1=C\c1cccc([N+](=O)[O-])c1	-2%	/	-1%	-18%	13%	/
COc1ccc2cc(-c3ccccc3)c(=O)oc2c1	0.71µM*	/	1.3µM*	2.4µM*	2.6µM*	/
CCC(C)NC(=O)Cc1c(C)c2cc3c(cc2oc1=O)OC(C)(C)CC3 (stereo unspecified)	4µM*	/	?	?	9%	/
COC(=O)c1sccc1N/N=C/c1ccc(OC)c(OC)c1OC	?	14µM*	?	15µM*	?	-3%
O=C(/C=C/c1ccc2c(c1)OCCO2)N1CCN(c2ccc(F)cc2)CC1	-2%	/	-3%	24µM*	-4%	/
O=C(CCc1nc2ccccc2s1)N1CCN(c2ccccc2)CC1	-3%	12%	6%	3%	-12%	2%
SMILES	Rab9 prom act	SMN2 splice enh	NPC1 promoter act	FLuc modulator	ELG1 genotox	Luc counter
CCOC(=O)N1CCC(N2Cc3cccc(C(=O)Nc4ccc(CC)cc4)c3C2=O)CC1	1%	7%	0%	12µM*	-15%	17%
COCCNC(=O)c1cc2n(n1)CCCN(Cc1ccc(C)cc1)C2=O	/	/	/	-2%	/	/
N#Cc1ccc(OCc2ccc(C(=O)O)o2)cc1	11%	/	-5%	?	0%	/
CCOC(=O)c1noc2ncnc(N3CCN(c4ccccc4OC)CC3)c12	/	/	/	1%	/	/
Cc1ccccc1/C(N)=N/OC(=O)/C=C/c1ccccc1	?	?	25%	?	?	-9%
CC1Cc2cc(/C=C3/SC(N4CCC(C(N)=O)CC4)=NC3=O)ccc2O1 (stereo unspecified)	-1%	/	-6%	?	5%	/
Cc1cc(/C=C2\Cc3ccccc3C2=O)c(C)n1-c1ccccc1	-1%	4.5µM*	10%	0.19µM*	1.2µM*	-17%
C=CCn1c(Cc2csc(N)n2)nnc1SCC(=O)Nc1ccccc1C(F)(F)F	2%	-11%	-2%	3%	-3%	-1%
N=c1oc2cc(O)ccc2cc1C(=O)Nc1nc2ccccc2s1	3.2µM*	0%	4µM*	0.19µM*	6.5µM*	-4%
Cn1c(NC(=O)c2ccc(F)cc2)nc2ccccc21	4µM*	/	3.5µM*	3µM*	?	/
Cc1ccc(Cn2ccc(-c3cnc(-c4ccccc4)s3)n2)cc1	?	-43%	?	11µM*	?	17%
Cc1cccc(-c2nsc(SCC(=O)N3CCCC3)n2)c1	1.4µM*	14µM*	1.6µM*	6µM*	?	-5%
Cc1c(-c2nc(-c3ccc4c(c3)[nH]c(=O)n4C)no2)cccc1[N+](=O)[O-]	/	/	/	0%	/	/
CCOc1ccc(-c2ccc(NS(=O)(=O)c3ccc(C)cc3)cc2)nn1	/	/	/	-1%	/	/
CC(=O)c1c(C)[nH]c(C(=O)Nc2nc(-c3ccc(Cl)cc3)cs2)c1C	-3%	-45%	-2%	-7%	-13%	0%
COc1ccc(C(=O)c2cnc(/N=C/N(C)C)s2)cc1	26%	?	13%	?	11%	4%
O=C(CCC(=O)c1cccs1)OCc1nc2ccccc2s1	1%	6%	1%	?	4%	-5%

Screening results as filed in PubChem.
